Experimental findings from PubChem BioAssay AID1700 (The Scripps Research Institute Molecular Screening Center, 2009) are described below.

The inhibition is the relative decrease from the control value, in per cent.

Hit rate of the full screen: of about 290,000 compounds, about 670 (0.23%) were called active.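 How the source made its calls: active means inhibition above a per-plate limit of that plate's mean compound inhibition plus 3 SD (cut at about 60% in these data); inactive means the rest.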 Only a selection was taken, and actives are over-represented in it overall.

The nature of the assay: suppression of KLF5 promoter-driven luciferase – DLD-1 cells, luminescence, primary screen (AID 1700).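 Further: 0% = DMSO wells and 100% = LY294002 at 200 µM; higher means less KLF5 promoter-driven luciferase light.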 To be noted: DLD-1 KLF5 promoter-luciferase reporter, at 5 µM, stronger effect = higher value. In general terms: A reporter such as luciferase makes a cellular process visible.
For `Cc1cc(Cl)c2oc(C(=O)N(C)C(C)c3ccccn3)c(C)c2c1` (stereo not given), the inhibition was -79% (inactive).
The value for `O=C(c1ccc(F)cc1)N1CCCC(C(=O)N2CCCCC2)C1` (stereo not given) was -2.28% (inactive); that for `C=CCn1c(SCc2ccc(C(=O)NCCO)cc2)nc2ccccc2c1=O` was -13.8% (inactive); that for `COc1ccc(N=Cc2c(O)[nH]c3ccccc23)cc1OC` was -9.79% (inactive).
In the case of `CC1CCCN(CC(=O)Nc2cc(Cl)ccc2Oc2ccccc2)C1` (stereo not given), the inhibition is -4.36% (inactive).
The value for `CCCCC(C(=O)NC(C)(C)C)N(Cc1ccccc1)C(=O)c1snc(C(N)=O)c1N` (stereo not given) was -18.5% (inactive); that for `Cc1cccc(NC(=O)C2CCN(C(=O)NC3CCCCC3)CC2)c1` was -12.5% (inactive); that for `COc1cccc(/C=N/Nc2cc(C)nc(-c3ccccc3O)n2)c1O` was -137% (inactive).
With `COc1ccc(NC(=O)CCCN2C(=O)C(c3ccccc3)Oc3cccnc32)cc1` (stereo not given), the inhibition is -1.26% (inactive).
Take `COc1ccccc1/C=N\Nc1cc(C)nc(-n2nc(C)cc2C)n1`: the inhibition is -41.2% (inactive).
The value for `Nc1nc(SCC(=O)Nc2cc(C(F)(F)F)ccc2Cl)[nH]c(=O)c1NC(=O)c1ccco1` was -9.6% (inactive); that for `COc1ccc(-c2cc(=O)oc3cc(OCC(=O)N(C)C4CCS(=O)(=O)C4)ccc23)cc1` (stereo not given) was -4.99% (inactive); that for `O=C(N[C@@H](Cc1ccccc1)C(=O)OCc1ccccc1)c1nc[nH]c1C(=O)N[C@@H](Cc1ccccc1)C(=O)OCc1ccccc1` was -14.8% (inactive).
Consider `CCOc1ccccc1CN1CCN(C2CCC2)CC1CCO` (stereo not given), for which the inhibition is 12% (inactive).
Turning to `Cc1ccc(CNS(=O)(=O)c2ccc3c(c2)N(C)CCO3)cc1`, the inhibition was -12.4% (inactive).
As for `O=C(c1cc(-c2ccc(Cl)cc2)on1)N1CCN(c2ccccc2)CC1`, the figure is -69.1% (inactive).
The value for `NC(=O)c1ccc(Nc2ccc3nonc3c2[N+](=O)[O-])cc1` was -33% (inactive); that for `Cc1cccc(OCC(=O)Nc2ccc(NC(=O)c3ccco3)c(C)c2)c1` was -14.3% (inactive).
The value for `COc1ccc(C(C)NC(=O)C23CC4CC(CC(C4)C2)C3)cc1` (stereo not given) was 13.8% (inactive); that for `COc1cc(N=Cc2c(O)[nH]c3ccccc23)cc(OC)c1OC` was 66.8% (active).
